Rows were chosen to be rich in hits. Some 1.7% of all compounds tested hit in one or more screens of this group.
PTHR1 agonist – activates the human parathyroid hormone receptor PTHR1 | Q03431 | HEK293 GP2 PTHR1 cells, GloSensor cAMP luminescence, 1 h | Potency, µM (highest dose often 115 µM), for inactives: at the top dose activation, usual class: activators | hit rate 0.075% among 410,000 | AID 743266; also: nearly all actives have a fitted effect of over 55% in size
Target sequence (Q03431 whole entry, looked up): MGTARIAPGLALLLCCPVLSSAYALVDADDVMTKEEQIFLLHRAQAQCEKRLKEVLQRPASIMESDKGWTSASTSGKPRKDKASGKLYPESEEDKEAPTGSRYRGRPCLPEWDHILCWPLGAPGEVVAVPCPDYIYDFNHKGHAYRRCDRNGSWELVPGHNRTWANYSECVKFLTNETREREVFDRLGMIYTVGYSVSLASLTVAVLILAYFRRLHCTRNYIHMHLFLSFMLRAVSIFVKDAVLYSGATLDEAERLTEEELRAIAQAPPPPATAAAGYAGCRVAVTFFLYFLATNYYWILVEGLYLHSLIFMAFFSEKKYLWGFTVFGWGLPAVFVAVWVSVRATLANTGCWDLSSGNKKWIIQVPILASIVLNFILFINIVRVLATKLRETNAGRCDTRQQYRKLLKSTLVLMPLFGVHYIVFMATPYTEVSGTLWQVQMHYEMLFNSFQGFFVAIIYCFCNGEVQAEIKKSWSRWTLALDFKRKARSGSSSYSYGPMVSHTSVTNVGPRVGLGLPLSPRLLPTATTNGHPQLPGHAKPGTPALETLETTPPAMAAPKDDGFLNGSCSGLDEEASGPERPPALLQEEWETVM
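HEK-293-derived GP2 cells expressing PTHR1 and a GloSensor cAMP reporter, 3,000/well, plated overnight, given luciferin plus IBMX (each 0.5 mM as added) for 1 h at 37 °C, then compound for 1 h at 37 °C. Luminescence was read after 15 min at room temperature.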
GLP1R inv ag – acts as inverse agonist at human GLP-1 receptor. AID 624417. Potency, µM (doses to about 38.3 µM), inactives show at the top dose activity change, negative = inhibition, actives largely listed as inhibitors. HEK293 GLP-1R CRE-luciferase, luminescence, 24 h; GLP-1R form is constitutively active. hit rate 1.6% among 410,000. P43220; also: % is scaled to controls: 0 for no effect and ±100 for the full control effect; nearly all actives have a fitted effect of over 55% in size
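HEK293 cells stably co-expressing a cAMP-responsive luciferase reporter and constitutively active GLP-1R were seeded, incubated 12 h, then exposed to compounds for 24 h at 37 C. Luminescence was read 12 min after detection reagent; inverse agonists lower signal.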
GLP1R ag – activates the human GLP-1 receptor | hit rate 0.007% among 380,000 | P43220 | AID 624172 | Potency, µM (titrated, usually from 45.6 µM), for inactives: at the top dose activation, most hits filed as activators | HEK293 GLP-1R CRE-luciferase, luminescence, 4-6 h; cells express a hypersensitive GLP-1R form; also: % of control where 0% means no effect
HEK293 tox – cytotoxic in the GLP-1 receptor inverse agonist counter-screen; hit rate 0.13% among 410,000; HEK293 cAMP-luciferase reporter cells, luminescence, 24 h; AID 624418; Potency, µM (top dose mostly 38.3 µM), for the others: at the highest dose activity change, negative = inhibition, actives largely listed as inhibitors;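 also: loss of luciferase light is scored as toxicity; % is scaled to controls: 0 for no effect and ±100 for the full control effect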
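Seeding density was 200 cells/uL; after overnight-length (12 h) culture, 23 nL compounds went on for 24 h at 37 °C. Readout used a luciferase detection reagent, luminescence taken after 12 min at room temperature.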
Active calls of the source: *; i = inactive; ? = inconclusive; nt = no result given; [ ] = another dose, or the depositor's remark. Calls follow the shape of the dose curve; as a rule, active = well fitted curve in the direction sought with a large enough effect; inconclusive = small, poorly fitted or top-dose-only effect, or another doubt; inactive = no such curve, though single readings can be large; an effect the other way counts as inactive or inconclusive. Potency is read from the fitted curve at half-maximal effect.

SMILES	PTHR1 agonist	GLP1R inv ag	GLP1R ag	HEK293 tox
CCN(CC)S(=O)(=O)c1cccc(C(=O)Nc2nc3cc4c(cc3s2)OCCO4)c1	-30%[57.5 µM]	11µM*	-10%	-29%
CN(C)c1ccc(C(CNC(=O)COc2ccc(Cl)cc2)N2CCOCC2)cc1 (configuration not stated)	i	13%	nt	1%
CC1CCCC(NC(=O)c2cccc(S(=O)(=O)NCc3ccccc3)c2)C1C (configuration not stated)	-39%	11µM*	6%	-22%
Cc1cc(Cl)cc(Br)c1OCCCNCC(C)O (configuration not stated)	i	4µM*	15%	-23%
CC(=O)Nc1nnc(CSCc2ccccc2F)s1	i	13%	8%	-5%
CCCN(CC(=O)Nc1ccccc1OC)C(=O)c1cc(-c2cccs2)nn1-c1ccccc1	-11%	11µM*	4%	10%
O=C1[C@H]2[C@@H](c3ccccc3)N[C@]3(CCCN(Cc4ccc(F)cc4)C3=O)[C@H]2C(=O)N1Cc1ccccc1	-5%	-23%	-1%	-6%
CCN(CC(=O)Nc1c(F)cccc1F)C(=O)c1ccc(S(=O)(=O)NCc2ccco2)cc1	-9%	7%	9%	-2%
COc1ccc(OCc2cc(C(=O)NCCc3ccccc3)no2)c(Cl)c1	-6%	4.5µM*	10%	-24%
Cc1ccc(CNC(=O)CSc2nc3c(sc4ccccc43)c(=O)n2CCCC(=O)NCCO)cc1	?	6%	nt	-2%
Cc1cc(Nc2cccc(Cl)c2)nc2ccc(NC(=O)COc3ccc(Cl)cc3)cc12	-7%	-21%	-1%	-2%
Cc1cc(C)cc(NS(=O)(=O)c2ccc3[nH]cc(C(=O)NC4CCCCC4)c(=O)c3c2)c1	-2%	7.1µM*	nt	-18%
CC(C)c1nnc(N2C(=O)C(O)=C(C(=O)c3cccs3)C2c2ccccc2)s1 (configuration not stated)	-25%	-4%	-1%	0%
COc1cc(NC(=O)C(Cc2ccccc2)NS(=O)(=O)c2cccs2)cc(OC)c1 (configuration not stated)	6%	-43%	-5%	3%
CC(C)NC(=O)CSc1ccccc1C(=O)NNC(=O)Cn1ccc(C(F)(F)F)n1	i	15%	-20%	-6%
Cc1ccc(CNC(=O)c2c(Nc3c(C)cccc3C)sc(C(=O)c3ccccc3)c2N)cc1	-22%	7.1µM*	nt	-24%
O=C1C=C(c2cc3ccccc3s2)CCC1	-77%	2.5µM*	-8%	-30%
CN(Cc1ccccc1)C(=O)c1ccccc1Br	i	-5%	1%	0%
COc1ccc2cc(-c3cc(C(=O)O)c4ccccc4n3)ccc2c1	-12%[57.5 µM]	2.2µM*	-20%	14%
CC(C)c1ccc(/C=C(\c2nc3ccccc3[nH]2)S(=O)(=O)c2ccccc2)cc1	-97%	?	-20%	-24%
O=C(CCN1C(=O)C2C3C=CC(C3)C2C1=O)N1CCN(c2ccccn2)CC1 (configuration not stated)	i	-7%	8%	20%
Cc1cccc(C)c1-n1nnnc1C1(C)CCC(=O)N1CC(F)(F)F (configuration not stated)	i	14%	-2%	-3%
Cc1cc(C)cc(OCC(O)CN2CCN(Cc3ccc4c(c3)OCO4)CC2)c1 (configuration not stated)	-22%	2.2µM*	-1%	3%
CCc1ccc(-c2cc(C)no2)cc1S(=O)(=O)N1CCN(c2ccccc2OC)CC1	i	4.5µM*	-1%	-2%
COc1ccc(S(=O)(=O)N2CC3CCCN3c3cc(C(F)(F)F)ccc32)cc1 (configuration not stated)	i	10µM*	-3%	19%
SMILES	PTHR1 agonist	GLP1R inv ag	GLP1R ag	HEK293 tox
O=C(NNc1ccc([N+](=O)[O-])cc1)c1ccco1	i	?	-1%	?
CC(C)c1nc2ccc(C(=O)NCCCN3CCN(c4cccc(Cl)c4)CC3)cc2o1	i	10µM*	nt	-17%
CC(C)n1ncc2c(C(=O)NCc3cccnc3)cc(C3CC3)nc21	-10%	110%	6%	3%
COc1cc(/C=N/NS(=O)(=O)c2ccc(C)cc2)ccc1OCc1ccc(C(=O)O)cc1	-30%	2.8µM*	-8%	-10%
O=C(Nc1ccc(F)cc1)C(Cc1ccccc1)n1cccc1 (configuration not stated)	-27%	13µM*	12%	-5%
Cc1ccc(-c2nc(NCCN3CCOCC3)c3ccccc3n2)cc1	i	0%	9%	-8%
CC(C)(C)c1ccc(C(=O)Nc2nnc(SCC(=O)NCC3CCCO3)s2)cc1 (configuration not stated)	-30%	?	-1%	-14%
O=C(Nc1ccc(Cl)c(Cl)c1)Nc1ccccc1C(=O)O	-34%	5.6µM*	-6%	-7%
Cc1ccc(C(=O)c2coc3ccc(O)cc23)cc1	-41%	?	-2%	6%
COc1ccc(NC(=O)c2ccc(OC(=S)N(C)c3ccc(OC)cc3)cc2)cc1	-10%[57.5 µM]	-26%	0%	-25%
CCC(NC(=O)CNC(=O)c1ccc2c(c1)OCO2)c1ccc(Br)cc1 (configuration not stated)	-21%	13µM*	-11%	0%
COc1cccc(/C=N/NC(=O)c2cc(-c3ccccn3)nc3ccccc23)c1O	i	5µM*	14%	-3%
Cc1ccc(NC(=O)NCC2CCN(Cc3cccc(Cl)c3)CC2)cc1Cl	-8%	2.2µM*	3%	?
CC1OC(CC(=O)O)CC2=C1C(=O)c1c(O)cccc1C2=O (configuration not stated)	-44%	?	-28%	0.89µM*
COc1ccccc1OCCCCN1CCN(C(c2ccccc2)c2ccccc2)CC1	-39%	4.5µM*	-4%	?
CCCN(CCC)C(=O)CSc1nnc2cc(C)c3ccccc3n12	i	4%	nt	4%
CC(C)N1CCN(Cc2ccc(C#CCCO)cc2)CC1CCO (configuration not stated)	-16%	8%	-6%	7%
O=C(CSc1nnc(Cc2cccs2)n1CCc1ccccc1)N1CCCc2ccccc21	-8%[57.5 µM]	10µM*	-8%	-35%
CC1(C)CC(=O)CC2(C1)NCC(c1ccccc1)c1c2[nH]c2ccccc12 (configuration not stated)	-59%	10µM*	8%	-12%
COc1cc(CNC(C)(C)CO)cc(Br)c1OCc1ccc(Cl)cc1Cl	i	?	-27%	-14%
CC(Oc1cccc(Br)c1)C(=O)NNC(=O)c1ccccn1 (configuration not stated)	-8%	11µM*	1%	?
CCN(CC)c1ccc(C(=O)NC(=S)N2CCN(Cc3ccc4c(c3)OCO4)CC2)cc1	-72%	10µM*	7%	-10%
Cc1onc(-c2ccccc2)c1C(=O)NCC(O)c1ccccc1 (configuration not stated)	-13%	-9%	-5%	0%
CCCCCCCCCCCCCCCCCCNC(=O)OC1CCN(C(=O)OC[C@H](COC(=O)N(Cc2cccc[n+]2CC)C(=O)c2ccccc2OC)OC)CC1	nt	nt	3%	nt
